{"source": "PubChem BioAssay AID2284365", "about": "(EPA ToxCast)", "note": "Active and inactive are the calls of the source. The calls were made as follows: active = hit-call score of the fitted dose curve at least 0.9, where 1 is the maximum; inactive = score below 0.9.", "data": [{"assay": "CCTE_Mundy_HCI_iCellGABA_NOG_NeuronCount: CCTE's Neurite Outgrowth Assay in iCellGABA cells for Neuron Count, Mundy Lab", "description": "CCTE_Mundy_HCI_iCellGABA_NOG is a multiplexed, cell-based-readout assay that uses iCell GABANeurons from FUJIFILM Cellular Dynamics, Inc. (FCDI), human GABAergic enriched neurons derived from induced pluripotent stem (iPS) cells, with measurements taken at 50.33 hours after chemical dosing in a microplate: 96-well plate.CCTE_Mundy_HCI_iCellGABA_NOG_NeuronCount is one of four components of the CCTE_Mundy_HCI_iCellGABA_NOG assay. It measures cell viability related to number of neurons using High Content Imaging of fluorescently labelled markers.Data from the assay component CCTE_Mundy_HCI_iCellGABA_NOG_NeuronCount was analyzed at the endpoint CCTE_Mundy_HCI_iCellGABA_NOG_NeuronCount in the positive analysis fitting direction relative to DMSO as the negative control and baseline of activity. Using a type of viability reporter, loss-of-signal activity can be used to understand developmental effects.\nExposure starts 2 hours post-plating by adding 10 ul of the working solution to 90 ul of media in the wells for a 1/10 dilution. Forty-eight hours after chemical treatment cells are fixed by direct addition of 100 ul of warm (37C) Dulbecco's phosphate buffered saline (DPBS) fixative solution containing 8% paraformaldehyde, 8% sucrose, and 0.1% of 3 mg/ml Hoechst 33342 into each well. Primary antibodies are prepared by dilution in Immunocytochemical Staining Buffer (ISB), 10X Dulbecco's PBS, 0.1% Saponin, 5% Bovine Serum Albumin, 0.5% NaN3 (Sodium Azide) and betaIII-tubulin (rabbit anti-betaIII-tubulin, 1:800) followed by Alexa Fluor-488 secondary (1:500) to label neuronal cell bodies and neurites. A Cellomics ArrayScan VTi HCS Reader is used for automated image acquisition and analysis of neurite outgrowth.", "values": [{"smiles": "CCOC(=O)CC(SP(=O)(OC)OC)C(=O)OCC", "note": "(stereo unspecified)", "outcome": "inactive"}, {"smiles": "COP(=O)(OC)O/C(=C\\Cl)c1cc(Cl)c(Cl)cc1Cl", "outcome": "inactive"}, {"smiles": "CNC(=O)CSP(=S)(OC)OC", "outcome": "inactive"}, {"smiles": "CCOC(=O)CC(SP(=S)(OC)OC)C(=O)OCC", "note": "(stereo unspecified)", "AC50": "50 µM (active)"}, {"smiles": "CCOP(=O)(SC(C)CC)N1CCSC1=O", "note": "(stereo unspecified)", "outcome": "inactive"}, {"smiles": "CCCCSP(=O)(SCCCC)SCCCC", "AC50": "9.92 µM (active)"}, {"smiles": "COP(=O)(NC(C)=O)SC", "note": "(stereo unspecified)", "outcome": "inactive"}, {"smiles": "CCOP(=O)(OCC)Oc1nc(Cl)c(Cl)cc1Cl", "outcome": "inactive"}, {"smiles": "CCOP(=S)(OCC)SCSCC", "AC50": "0.316 µM (active)"}, {"smiles": "CCOP(=S)(OCC)Oc1ccc2c(C)c(Cl)c(=O)oc2c1", "AC50": "23.4 µM (active)"}, {"smiles": "CCOP(=S)(OCC)Oc1cc(C)nc(C(C)C)n1", "outcome": "inactive"}, {"smiles": "CCOP(=S)(OCC)OC(Cl)C(Cl)(Cl)Cl", "note": "(stereo unspecified)", "AC50": "9.92 µM (active)"}, {"smiles": "COP(=S)(OC)SCN1C(=O)c2ccccc2C1=O", "AC50": "9.92 µM (active)"}, {"smiles": "CCOP(=S)(OCC)Oc1nc(Cl)c(Cl)cc1Cl", "AC50": "9.92 µM (active)"}, {"smiles": "CCOP(=S)(Oc1cnc(C(C)(C)C)nc1)OC(C)C", "note": "(stereo unspecified)", "outcome": "inactive"}, {"smiles": "CCCSP(=O)(OCC)SCCC", "outcome": "inactive"}, {"smiles": "COP(=O)(OC)C(O)C(Cl)(Cl)Cl", "note": "(stereo unspecified)", "AC50": "0.205 µM (active)"}, {"smiles": "CNC(=O)CSP(=O)(OC)OC", "AC50": "18.9 µM (active)"}, {"smiles": "COP(=O)(OC)OC=C(Cl)Cl", "outcome": "inactive"}, {"smiles": "CCOP(=S)(OCC)SCSC(C)(C)C", "AC50": "9.92 µM (active)"}, {"smiles": "COP(N)(=O)SC", "note": "(stereo unspecified)", "outcome": "inactive"}, {"smiles": "CCN(CC)c1nc(C)cc(OP(=S)(OC)OC)n1", "AC50": "19.1 µM (active)"}, {"smiles": "CCOP(=O)(OCC)Oc1cc(C)nc(C(C)C)n1", "outcome": "inactive"}, {"smiles": "COP(=O)(OC)OC(Br)C(Cl)(Cl)Br", "note": "(stereo unspecified)", "AC50": "9.92 µM (active)"}, {"smiles": "CCCSP(=O)(OCC)Oc1ccc(Br)cc1Cl", "note": "(stereo unspecified)", "outcome": "inactive"}, {"smiles": "COP(=O)(OC)O/C(C)=C/C(=O)N(C)C", "outcome": "inactive"}]}]}
